According to PubChem BioAssay (Tox21):
Inconclusive results are not listed. The source made the active and inactive calls. Unless noted, the call rests on the fitted dose curve; in most records, active means well fitted curve in the direction sought with a large enough effect in the repeat runs; inconclusive means weak or mixed curves; inactive means no such curve, though single readings can be large; an effect the other way counts as inactive or inconclusive.

Tests used:
[1] = qHTS assay to identify small molecule agonists of the peroxisome proliferator-activated receptor delta (PPARd) signaling pathway - cell viability counter screen (AID 743211); further: nearly all actives have a fitted effect of over 55% in size
Summary of the method: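 Multiplexed format: after the 2 h room-temperature LiveBLAzer B/G FRET step, CellTiter-Glo was added to the same wells. Luminescence after 30 min gave cell viability; compound exposure was 17 h at 37C.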

[2] = molecular target: Peroxisome proliferator-activated receptor delta (Homo sapiens) (UniProt Q03181); test: qHTS assay to identify small molecule agonists of the peroxisome proliferator-activated receptor delta (PPARd) signaling pathway (AID 743212; calls by dose curve)
Peroxisome proliferator-activated receptor delta (Homo sapiens), sequence (Q03181 whole entry, looked up): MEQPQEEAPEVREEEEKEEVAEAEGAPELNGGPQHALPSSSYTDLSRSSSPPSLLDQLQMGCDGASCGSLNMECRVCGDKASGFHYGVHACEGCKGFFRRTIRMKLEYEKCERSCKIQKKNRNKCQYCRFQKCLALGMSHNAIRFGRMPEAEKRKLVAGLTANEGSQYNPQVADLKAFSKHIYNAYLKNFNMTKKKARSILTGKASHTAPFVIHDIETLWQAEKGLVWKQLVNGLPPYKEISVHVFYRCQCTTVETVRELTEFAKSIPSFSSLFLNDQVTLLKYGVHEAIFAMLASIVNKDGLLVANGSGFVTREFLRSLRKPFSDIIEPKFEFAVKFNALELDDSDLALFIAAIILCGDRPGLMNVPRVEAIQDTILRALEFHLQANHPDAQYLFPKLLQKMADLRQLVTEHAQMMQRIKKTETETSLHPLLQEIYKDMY
Summary of the method: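 HEK293H UAS-bla reporter cells, human PPARd system; compounds delivered in DMSO after 5 h plating, then at 37 C. Beta-lactamase FRET read, 2 h RT substrate step.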

[3] = qHTS assay to identify small molecule antagonists of the peroxisome proliferator-activated receptor delta (PPARd) signaling pathway - cell viability counter screen (AID 743213); further: nearly all actives have a fitted effect of over 50% in size
Summary of the method: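 CellTiter-Glo was added to PPARd-bla HEK293H wells following 17 h compound treatment in the presence of 300 nM L165041. Luminescence was recorded after 30 min at room temperature.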

[4] = molecular target: Peroxisome proliferator-activated receptor delta (Homo sapiens) (UniProt Q03181); test: qHTS assay to identify small molecule antagonists of the peroxisome proliferator-activated receptor delta (PPARd) signaling pathway (AID 743215; active means well fitted inhibition curve with a large enough effect in the signal ratio in the repeat runs, not every such curve was filed as active; the % refers to the signal ratio;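 further: cells stimulated with agonist L165041 at 300 nM final during compound exposure; series mostly up to about 62 µM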)
Summary of the method: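 With L165041 present at 300 nM final, compounds were incubated 17 h at 37 C on PPARd UAS-bla HEK293H cells. A FRET-based beta-lactamase substrate was then applied for 2 h at room temperature and fluorescence intensity recorded.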

[5] = qHTS assay to identify small molecule agonists of the farnesoid-X-receptor (FXR) signaling pathway - cell viability counter screen (AID 743218); further: nearly all actives have a fitted effect of over 45% in size
Summary of the method: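 After 16 h at 37 C with test compounds, FXR-bla HEK 293T cells were given LiveBLAzer B/G substrate for 2 h at RT and then CellTiter-Glo; luminescence was taken after 30 min.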

[6] = qHTS assay to identify small molecule antagonists of the farnesoid-X-receptor (FXR) signaling pathway - cell viability counter screen (AID 743221; active means well fitted cell-killing curve with a large enough effect in the repeat runs, not every such curve was filed as active; further: nearly all actives have a fitted effect of over 50% in size)
Summary of the method: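 CellTiter-Glo, 30 min RT, luminescence; same wells as the LiveBLAzer FRET read. Cells: FXR-UAS-bla HEK 293T. Treatment: compound with chenodeoxycholic acid 50 uM final, 16 h at 37 C.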

[7] = molecular target: Vitamin D3 receptor (Homo sapiens) (UniProt P11473); test: qHTS assay to identify small molecule agonists of the vitamin D receptor (VDR) signaling pathway (AID 743222; calls by dose curve)
Vitamin D3 receptor (Homo sapiens), sequence (P11473 whole entry, looked up): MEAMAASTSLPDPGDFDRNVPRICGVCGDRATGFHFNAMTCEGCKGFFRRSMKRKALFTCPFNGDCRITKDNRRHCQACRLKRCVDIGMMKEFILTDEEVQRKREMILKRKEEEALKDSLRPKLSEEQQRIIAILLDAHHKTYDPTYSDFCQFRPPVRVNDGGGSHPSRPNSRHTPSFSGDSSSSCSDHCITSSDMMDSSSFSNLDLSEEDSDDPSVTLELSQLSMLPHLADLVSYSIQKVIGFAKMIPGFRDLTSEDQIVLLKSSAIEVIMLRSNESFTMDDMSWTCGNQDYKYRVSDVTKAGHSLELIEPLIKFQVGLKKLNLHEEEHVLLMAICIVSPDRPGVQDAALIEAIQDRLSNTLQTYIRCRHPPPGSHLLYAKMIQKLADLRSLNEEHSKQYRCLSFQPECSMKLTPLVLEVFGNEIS
Summary of the method: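 VDR-bla cells were seeded, left 4 h, treated with compounds in DMSO for 16 h, incubated 2 h at RT with B/G FRET substrate, and read for fluorescence.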

[8] = molecular target: Vitamin D3 receptor (Homo sapiens) (UniProt P11473); test: qHTS assay to identify small molecule antagonists of the vitamin D receptor (VDR) signaling pathway (AID 743223; active means well fitted inhibition curve with a large enough effect in the signal ratio in the repeat runs, not every such curve was filed as active; the % refers to the signal ratio)
Summary of the method: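 After VDR-bla cells are plated and left 4 h at 37C, DMSO-dissolved compounds and 3 nM (final) calcitriol agonist are added. Incubation continues 16 h at 37C; FRET beta-lactamase substrate then develops 2 h at room temperature.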

[9] = qHTS assay to identify small molecule agonists of the vitamin D receptor (VDR) signaling pathway - cell viability counter screen (AID 743224); further: series mostly up to about 63 µM; nearly all actives have a fitted effect of over 50% in size
Summary of the method: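 Here cell health was gauged by luminescent ATP detection (CellTiter-Glo, 30 min RT) in VDR-bla cells that had been incubated with test compounds for 16 h at 37C and 5% CO2.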

[10] = qHTS assay to identify small molecule antagonists of the vitamin D receptor (VDR) signaling pathway - cell viability counter screen (AID 743225); further: nearly all actives have a fitted effect of over 50% in size
Summary of the method: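 Cytotoxicity toward the VDR-bla HEK 293T line was scored by ATP-based CellTiter-Glo luminescence, read in the wells already used for the beta-lactamase readout after 16 h compound treatment under 3 nM 1-alpha,25-dihydroxyvitamin D3 stimulation.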

[11] = qHTS assay to identify small molecule agonists of the NFkB signaling pathway (AID 1159509; active means well fitted curve in the direction sought with a large enough effect in the signal ratio in the repeat runs, not every such curve was filed as active; the % refers to the signal ratio; further: series mostly up to about 61 µM)
Summary of the method: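 After overnight attachment, reporter cells received test compounds, DMSO or positive controls and were incubated 5 hr at 37 C. FRET substrate was then added for 1.5 hr at room temperature before dual-emission fluorescence reading.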

[12] = qHTS assay to identify small molecule agonists of the endoplasmic reticulum stress response signaling pathway (AID 1159516; active means well fitted activation curve with a large enough effect in the signal ratio in the repeat runs, not every such curve was filed as active; the % refers to the signal ratio)
Summary of the method: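 Reporter HeLa cells (ESRE-beta-lactamase) underwent 5 hr compound incubation at 37 C and 5% CO2 in quantitative HTS format. Detection followed 2 hr of FRET substrate loading at room temperature.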

[13] = qHTS assay to identify small molecule agonists of the endoplasmic reticulum stress response signaling pathway - cell viability counter screen (AID 1159517; calls by dose curve)
Summary of the method: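 Cells, HeLa ESRE-bla; density, 1,500/well; dosing, 5 hr at 37 C, 5% CO2; readout, CellTiter-Glo luminescence after 30 min RT.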

[14] = qHTS assay to identify small molecule antagonists of the retinoid-related orphan receptor gamma (ROR-gamma) signaling pathway - cell viability counter screen (AID 1159520); further: nearly all actives have a fitted effect of over 50% in size
Summary of the method: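 Cytotoxicity was read from cellular ATP (CellTiter-Glo luminescence) after 16 hr at 37 C with 1 uM doxycycline induction. The inducer was added 2 hr after compound transfer to Tet-on ROR gamma CHO cells.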

[15] = molecular target: Nuclear receptor ROR-gamma (Homo sapiens) (UniProt P51449); test: qHTS assay to identify small molecule antagonists of the retinoid-related orphan receptor gamma (ROR-gamma) signaling pathway (AID 1159521)
Summary of the method: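 Readout: ONE-Glo luciferase luminescence, 30 min at room temperature. System: Tet-on RORγ CHO, RORE-LUC. Sequence: compound 2 h, doxycycline 1 uM final, 16 h at 37 C.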

[16] = qHTS assay to identify small molecule agonists of the AP-1 signaling pathway (AID 1159526; calls by dose curve)
[17] = molecular target: Bile acid receptor (Homo sapiens) (UniProt Q96RI1); test: qHTS assay to identify small molecule agonists of the farnesoid-X-receptor (FXR) signaling pathway (AID 743220; active means well fitted activation curve with a large enough effect in the signal ratio in the repeat runs, not every such curve was filed as active; the % refers to the signal ratio)
Bile acid receptor (Homo sapiens), sequence (Q96RI1 whole entry, looked up): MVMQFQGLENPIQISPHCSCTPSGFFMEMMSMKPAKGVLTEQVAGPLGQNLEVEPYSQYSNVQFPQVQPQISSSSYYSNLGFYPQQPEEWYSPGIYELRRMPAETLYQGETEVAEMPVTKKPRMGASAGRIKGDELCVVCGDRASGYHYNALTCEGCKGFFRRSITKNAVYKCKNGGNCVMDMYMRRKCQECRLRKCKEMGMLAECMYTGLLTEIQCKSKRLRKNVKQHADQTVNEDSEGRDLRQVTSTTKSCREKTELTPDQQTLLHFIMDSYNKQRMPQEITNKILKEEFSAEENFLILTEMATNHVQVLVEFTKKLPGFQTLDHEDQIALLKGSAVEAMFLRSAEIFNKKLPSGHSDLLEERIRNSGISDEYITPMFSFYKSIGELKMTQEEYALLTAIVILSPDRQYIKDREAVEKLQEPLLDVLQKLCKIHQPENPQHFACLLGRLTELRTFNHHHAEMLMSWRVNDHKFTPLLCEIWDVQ
Summary of the method: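 Beta-lactamase reporter under UAS control in GeneBLAzer FXR HEK 293T cells (5000/well) measured with LiveBLAzer FRET substrate after 2 h at room temperature. Compound exposure lasted 16 h at 37C.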

[18] = qHTS assay to identify small molecule agonists of the AP-1 signaling pathway - cell viability counter screen (AID 1159525; calls by dose curve; further: nearly all actives have a fitted effect of over 55% in size)
Summary of the method: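 Luminescent ATP readout (Cell Titer Glo, 30 min RT), normalised to DMSO and tetra n-octyl ammonium bromide controls. Cells were ME-180 AP-1-bla in 0.5% dialyzed FBS Opti-MEM, with a 5 h, 37 °C compound exposure.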

[19] = molecular target: Bile acid receptor (Homo sapiens) (UniProt Q96RI1); test: qHTS assay to identify small molecule antagonists of the farnesoid-X-receptor (FXR) signaling pathway (AID 743217; active means well fitted inhibition curve with a large enough effect in the signal ratio in the repeat runs, not every such curve was filed as active; the % refers to the signal ratio)
Summary of the method: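 In this cell-based antagonist screen, inhibition of CDCA-driven (50 uM final) UAS-beta-lactamase expression in HEK 293T cells was measured by FRET fluorescence following 16 h compound exposure at 37 °C.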

Measured: Potency

Clc1cccc(Cl)c1Cl
inactive: [1] | [2] | [3] | [4] | [5] | [6] | [7] | [8] | [9] | [10] | [11] | [12] | [13] | [14] | [15] | [16]

CN(C)[C@@H]1C(=O)C(C(N)=O)=C(O)[C@@]2(O)C(=O)C3=C(O)c4c(O)cccc4[C@@](C)(O)[C@H]3C[C@@H]12
inactive: [1] | [2] | [3] | [4] | [5] | [17] | [6] | [11] | [12] | [13] | [14] | [18] | [16]

C#CCN(C)[C@H](C)Cc1ccccc1
inactive: [1] | [2] | [3] | [4] | [6] | [8] | [9] | [10] | [11] | [12] | [13] | [14] | [18] | [16]

CCOP(OCC)OCC
inactive: [1] | [3] | [19] | [5] | [17] | [6] | [9] | [10] | [11] | [12] | [13] | [14] | [15] | [18] | [16]

O=S(=O)(c1ccc(Cl)cc1)c1cc(Cl)c(Cl)cc1Cl
inactive: [1] | [2] | [3] | [4] | [19] | [17] | [6] | [8] | [9] | [10] | [11] | [12] | [13] | [14] | [18]

Cc1cc(Cl)ccc1O
inactive: [1] | [2] | [3] | [4] | [19] | [17] | [6] | [8] | [9] | [10] | [11] | [12] | [13] | [14] | [15] | [18] | [16]

Cn1cc(-c2ccccc2)c(=O)c(-c2cccc(C(F)(F)F)c2)c1
inactive: [1] | [2] | [3] | [4] | [5] | [6] | [10] | [11] | [12] | [13] | [14] | [15] | [18] | [16]

CN=C=S
inactive: [1] | [2] | [3] | [4] | [19] | [5] | [17] | [6] | [8] | [9] | [10] | [11] | [12] | [13] | [14] | [18] | [16]

O=[N+]([O-])c1ccc(Oc2ccc(Cl)cc2Cl)cc1
inactive: [1] | [2] | [3] | [4] | [6] | [8] | [9] | [10] | [11] | [12] | [13] | [14] | [15] | [16]

CCNc1nc(NC(C)C)nc(SC)n1
inactive: [1] | [2] | [3] | [4] | [6] | [7] | [8] | [10] | [11] | [12] | [13] | [14] | [15] | [16]
